# A number with no mark means an inactive call. The list shows a part of the results. Calls of active or inactive are those of the source.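 How the source made its calls, unless noted: active means inhibition above the hit cutoff computed for the primary STAT3 screen (cut at about 44% in these data); inactive means the rest.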
# Tests used:
# [1] = STAT3 reporter inhibitors, retest of hits, confirmation, U3A cells, luciferase, luminescence (AID 1265); conditions: IL-6 STAT3 luciferase reporter, at 5.7 µM, active compounds read high, cell line lacks STAT1;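 further: 0% = IL-6 plus DMSO and 100% = IL-6 plus nifuroxazide control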
# [2] = NF-kB reporter inhibitors in human cells, confirmation, counter-screen for STAT3 inhibitor project, cell-based, HEK293T, luciferase, TNF-alpha stimulus (AID 1308;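 active means inhibition above the mean of solvent-only control wells plus 3 SD, cutoff set per campaign, cut at about 13% in these data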;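 further: 0% = TNF-alpha with DMSO and 100% = TNF-alpha with MG high control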); conditions: TNF-alpha induced, at 5.7 µM, active compounds read high
# [3] = STAT1 reporter inhibitors, IFN-gamma induced, confirmation, counter-screen for STAT3 inhibitor project, cell-based, NIH 3T3, luciferase luminescence (AID 1317;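 active means inhibition above the mean plus 3 SD of solvent-only control wells, limit set per screening run, cut at about 16% in these data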;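 further: 0% = DMSO with IFN-gamma and 100% = nifuroxazide control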); conditions: NIH 3T3 STAT1-luciferase reporter, at 5.7 µM, active compounds read high
# [4] = STAT1 signaling activators, confirmation, cell-based, HTS, luciferase reporter (AID 1262;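 active means activation above a set limit carried over from the earlier primary STAT1 screen, cut at about 140% in these data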;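 further: simple ratio to median IFN-gamma plus DMSO wells so 0% means no light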); conditions: NIH 3T3 STAT1-luciferase reporter, IFN-gamma potentiation, luminescence; at 5.7 µM; active compounds read high; 100% = IFN-gamma EC80 alone, no compound
# [5] = NF-kB reporter activators, TNF-alpha stimulated, counter-screen for STAT1 activator project, cell-based, HEK293T, luciferase luminescence (AID 1306;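 active means activation above the mean of solvent-only control wells plus 3 SD, set per campaign, cut at about 130% in these data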;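 further: TNF-alpha given at a submaximal dose yielding about 80% of full reporter signal; values are well signal over median control so 100% means no change and 0% no light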); conditions: at 5.7 µM, active compounds read high, 100% = TNF-alpha with vehicle only
# [6] = target: Signal transducer and activator of transcription 3 (Homo sapiens) (UniProt P40763); test: STAT3 reporter activation by STAT1 hits, confirmation, counter-screen for STAT1 activator project, U3A cells, luciferase, luminescence (AID 1316;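 active means activation above the solvent-only control well mean plus 3 SD, set per plate batch, cut at about 110% in these data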;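 further: 0% = no luminescence and 100% = median IL-6 plus DMSO wells; higher means more STAT3 reporter activation so hits are non-selective activators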); conditions: IL-6, luminescence, at 5.7 µM, active compounds read high, 100 = IL-6 alone, no compound effect, cells lack STAT1
# [7] = system: DAF-12 nuclear receptor (Heterodera glycines), GAL4-LBD fusion; test: H. glycines DAF-12 receptor agonists, confirmation, cell-based, luminescence, HEK293, GAL4-LBD fusion (AID 743050;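 active means mean activation over triplicate wells above the hit cutoff derived from the earlier primary screen, cut at about 11% in these data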;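 further: 0% = DMSO low control and 100% = 2 mM sodium butyrate high control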); conditions: HEK293 GAL4-hgDAF12 luciferase reporter, agonist mode; at 6.8 µM; active compounds read high; percent of butyrate response
# [8] = target: Oxysterols receptor LXR-beta (Homo sapiens) (UniProt P55055); test: LXR agonists, Gal4 luciferase reporter, confirmation, counter-screen for hgDAF-12 agonist project, cell-based, luminescence, HEK293, H. glycines campaign (AID 743051;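 active means mean activation of the triplicate above a set limit carried over from the primary screen, none filed active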); conditions: 24 h, at 6.8 µM, active compounds read high
# Oxysterols receptor LXR-beta (Homo sapiens), sequence (P55055 whole entry, looked up, the tested form may be a part): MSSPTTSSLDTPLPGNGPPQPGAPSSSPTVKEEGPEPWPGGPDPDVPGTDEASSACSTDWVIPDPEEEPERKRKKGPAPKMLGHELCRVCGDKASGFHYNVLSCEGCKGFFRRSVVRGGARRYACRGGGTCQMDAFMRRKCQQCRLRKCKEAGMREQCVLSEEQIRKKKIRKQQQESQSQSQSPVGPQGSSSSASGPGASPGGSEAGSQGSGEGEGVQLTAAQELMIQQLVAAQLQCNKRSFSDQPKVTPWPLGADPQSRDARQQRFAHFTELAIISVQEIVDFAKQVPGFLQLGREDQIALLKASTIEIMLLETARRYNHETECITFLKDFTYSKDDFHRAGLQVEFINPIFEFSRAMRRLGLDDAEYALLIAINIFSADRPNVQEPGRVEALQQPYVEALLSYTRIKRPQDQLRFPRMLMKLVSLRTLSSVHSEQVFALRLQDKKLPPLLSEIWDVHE
# [9] = target: Photoreceptor-specific nuclear receptor (Homo sapiens) (UniProt Q9Y5X4); test: NR2E3 agonist confirmation in cells, cell-based, luminescence, CHO-S two-hybrid (AID 624378;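 active means average inhibition above a cutoff equal to the mean inhibition of all tested compounds plus one SD, cut at about 70% in these data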;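 further: 0% = DMSO in NR2E3 cells and 100% = DMSO in cells lacking NR2E3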); conditions: CHO-S mammalian two-hybrid NR2E3-NCOR, luciferase luminescence; at 3.98 µM; active compounds read high
# Photoreceptor-specific nuclear receptor (Homo sapiens), sequence (Q9Y5X4 whole entry, looked up, the tested form may be a part): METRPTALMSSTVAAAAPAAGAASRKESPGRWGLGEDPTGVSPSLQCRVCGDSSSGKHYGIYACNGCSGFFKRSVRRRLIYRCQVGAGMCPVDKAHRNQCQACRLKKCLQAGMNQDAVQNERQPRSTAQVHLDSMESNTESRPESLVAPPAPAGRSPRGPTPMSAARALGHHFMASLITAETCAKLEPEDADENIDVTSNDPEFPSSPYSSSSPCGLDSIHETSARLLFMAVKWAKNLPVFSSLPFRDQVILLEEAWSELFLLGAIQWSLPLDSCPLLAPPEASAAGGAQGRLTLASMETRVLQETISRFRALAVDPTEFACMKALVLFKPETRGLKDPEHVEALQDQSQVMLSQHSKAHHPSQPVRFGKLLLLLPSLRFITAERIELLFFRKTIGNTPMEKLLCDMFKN
# [10] = GAL4-VP16 reporter modulators, confirmation, counter-screen for NR2E3 agonist project, cell-based, luminescence, CHO-S, high throughput (AID 624379;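 active means mean inhibition above a cutoff equal to the average over all tested compounds plus one standard deviation, cut at about 70% in these data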;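 further: luciferase from a UAS reporter driven by GAL4-VP16 transactivation; 0% = DMSO with VP16-transfected cells and 100% = DMSO with cells lacking VP16; higher means less reporter light so more repression of VP16 activity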); conditions: CHO-S GAL4-VP16 luciferase reporter, at 3.98 µM, active compounds read high
# [11] = Gal4-VP16 luciferase reporter inhibitors, counter-screen for COUP-TFII antagonist project, cell-based, luminescence, HEK293 (AID 687007; in the data active means inhibition above about 13%); conditions: at 8.5 µM, active compounds read high
# [12] = target: COUP transcription factor 2 (Homo sapiens) (UniProt P24468); test: NR2F2 transcriptional activity inhibitors, confirmation, cell-based, luciferase reporter, HEK293, triplicate (AID 687008;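 active means mean inhibition over three repeats above a set limit taken from the earlier primary screen, cut at about 38% in these data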;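 further: 100% = cells given the luciferase reporter alone without the COUP-TF2 vector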); conditions: HEK293 NGFI-A luciferase reporter, luminescence; at 8.5 µM; active compounds read high
# COUP transcription factor 2 (Homo sapiens), sequence (P24468 whole entry, looked up): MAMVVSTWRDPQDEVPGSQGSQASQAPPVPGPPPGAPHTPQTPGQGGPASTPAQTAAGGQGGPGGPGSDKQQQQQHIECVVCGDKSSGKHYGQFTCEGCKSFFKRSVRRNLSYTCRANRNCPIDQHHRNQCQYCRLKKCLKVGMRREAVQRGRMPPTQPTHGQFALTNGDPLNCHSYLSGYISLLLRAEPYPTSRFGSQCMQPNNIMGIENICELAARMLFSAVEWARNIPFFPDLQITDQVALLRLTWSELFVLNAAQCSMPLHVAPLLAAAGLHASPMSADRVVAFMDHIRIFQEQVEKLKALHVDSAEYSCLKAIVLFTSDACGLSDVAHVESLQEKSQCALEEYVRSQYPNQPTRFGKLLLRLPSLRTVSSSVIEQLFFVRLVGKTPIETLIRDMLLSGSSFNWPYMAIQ
# [13] = target: Galanin receptor type 2 (Homo sapiens) (UniProt O43603); test: GALR2 antagonists, retest of hits, confirmation, cell-based (AID 866; in the data active means inhibition above about 27%;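 further: cells stimulated with galanin at about its EC80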); conditions: GALR2-expressing cells, antagonist mode, at 4 µM, active compounds read high
# Galanin receptor type 2 (Homo sapiens), sequence (O43603 whole entry, looked up): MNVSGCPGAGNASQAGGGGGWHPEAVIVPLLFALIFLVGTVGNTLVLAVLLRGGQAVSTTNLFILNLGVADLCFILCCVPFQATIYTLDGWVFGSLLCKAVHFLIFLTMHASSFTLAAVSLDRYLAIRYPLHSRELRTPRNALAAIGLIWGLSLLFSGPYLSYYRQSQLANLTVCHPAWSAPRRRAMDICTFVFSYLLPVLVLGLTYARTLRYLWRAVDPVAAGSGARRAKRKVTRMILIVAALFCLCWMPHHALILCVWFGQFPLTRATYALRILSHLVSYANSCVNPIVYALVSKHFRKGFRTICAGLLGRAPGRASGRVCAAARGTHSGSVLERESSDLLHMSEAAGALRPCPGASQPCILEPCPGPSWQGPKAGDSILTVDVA
# [14] = inhibitors of NFAT-driven beta-lactamase reporter, confirmation, counter-screen for GALR2 antagonist project, CHO NFAT-bla cells, FRET readout (AID 867;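 active means inhibition above the mean inhibition across tested compounds plus 3 SD, cut at about 27% in these data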;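 further: 0% = 500 nM thapsigargin stimulated wells and 100% = unstimulated BSA only wells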); conditions: thapsigargin-stimulated, at 4.2 µM, active compounds read high
# [15] = target: Serine protease HTRA1 (Homo sapiens) (UniProt Q92743); test: HTRA1 protease inhibitors, retest, confirmation, biochemical, fluorescence polarization (AID 540248;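 active means mean inhibition over three repeats above a set limit taken from the earlier primary screen, cut at about 37% in these data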;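 further: 0% = HTRA1 with DMSO and 100% = wells lacking HTRA1; inhibitors block probe binding so polarization drops and inhibition rises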); conditions: recombinant HTRA1, FP-rhodamine activity-based probe, at 5.96 µM, active compounds read high
# [16] = target: Oxysterols receptor LXR-beta (Homo sapiens) (UniProt P55055); test: LXR agonists, Gal4 luciferase reporter, confirmation, counter-screen for hcDAF-12 agonist project, cell-based, luminescence, HEK293, H. contortus campaign (AID 743027;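 active means mean percent activation of the reporter above a cutoff set as the average over tested compounds plus their standard deviation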); conditions: HEK293 Gal4-LXR tk-luc reporter, 24 h, at 6.8 µM, active compounds read high, normalized: DMSO 0%, positive control 100%
# [17] = system: Nuclear hormone receptor DAF-12 (Haemonchus contortus); test: H. contortus DAF-12 receptor agonists, confirmation, cell-based, luminescence, HEK293, lit1-tk-luc, triplicate (AID 743032;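 active means mean activation across triplicate tests above the threshold derived from the earlier primary screen, cut at about 5.5% in these data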;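 further: 0% = DMSO only wells and 100% = 3 µM Δ7-dafachronic acid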); conditions: HEK293 hcDAF-12 lit1-tk-luc reporter, at 6.8 µM, active compounds read high, % of Δ7-dafachronic acid response
# [18] = target: Peroxisome proliferator-activated receptor gamma (Homo sapiens) (UniProt P37231); test: agonists of PPARgamma SRC-2 coactivator recruitment, confirmation, biochemical, HTS (AID 1297; in the data active means activation above about 22%;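 further: 0% = vehicle alone and 100% = reference agonist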); conditions: biochemical SRC-2 recruitment by PPARgamma; at 8 µM; active compounds read high
# Peroxisome proliferator-activated receptor gamma (Homo sapiens), sequence (P37231 whole entry, looked up): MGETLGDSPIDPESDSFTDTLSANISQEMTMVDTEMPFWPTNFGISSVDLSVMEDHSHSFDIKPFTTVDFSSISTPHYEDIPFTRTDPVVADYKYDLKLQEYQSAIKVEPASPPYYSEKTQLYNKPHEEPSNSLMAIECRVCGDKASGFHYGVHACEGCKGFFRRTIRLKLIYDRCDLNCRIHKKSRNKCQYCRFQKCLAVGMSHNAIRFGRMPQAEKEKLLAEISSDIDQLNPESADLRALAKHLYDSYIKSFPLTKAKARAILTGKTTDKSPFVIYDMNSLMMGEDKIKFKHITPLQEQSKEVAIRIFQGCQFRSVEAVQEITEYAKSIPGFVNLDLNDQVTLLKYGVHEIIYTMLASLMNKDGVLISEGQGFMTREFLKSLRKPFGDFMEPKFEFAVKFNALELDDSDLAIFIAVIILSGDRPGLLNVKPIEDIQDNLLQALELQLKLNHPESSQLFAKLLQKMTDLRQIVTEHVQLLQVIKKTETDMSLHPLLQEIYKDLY
# [19] = target: Peroxisome proliferator-activated receptor gamma (Homo sapiens) (UniProt P37231); test: PPARgamma agonists recruiting SRC-1 coactivator, confirmation, biochemical (AID 1300; in the data active means activation above about 20%;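 further: 0% = vehicle wells and 100% = reference agonist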); conditions: PPARgamma–SRC-1 coactivator recruitment biochemical assay; at 8 µM; active compounds read high
# [20] = target: Peroxisome proliferator-activated receptor gamma (Homo sapiens) + Nuclear receptor coactivator 3 (Homo sapiens) (UniProt P37231+Q9Y6Q9); test: PPARgamma-driven SRC-3 coactivator recruitment agonists, confirmation, biochemical (AID 1301; in the data active means activation above about 24%;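 further: 0% = vehicle wells and 100% = reference agonist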); conditions: biochemical PPARgamma-SRC-3 coactivator recruitment, agonist mode; at 8 µM; active compounds read high
# Peroxisome proliferator-activated receptor gamma (Homo sapiens) + Nuclear receptor coactivator 3 (Homo sapiens), sequence (P37231 whole entry, looked up, the tested form may be a part): as the sequence (P37231 whole entry, looked up) above
# Peroxisome proliferator-activated receptor gamma (Homo sapiens) + Nuclear receptor coactivator 3 (Homo sapiens), sequence (Q9Y6Q9 whole entry, looked up, the tested form may be a part): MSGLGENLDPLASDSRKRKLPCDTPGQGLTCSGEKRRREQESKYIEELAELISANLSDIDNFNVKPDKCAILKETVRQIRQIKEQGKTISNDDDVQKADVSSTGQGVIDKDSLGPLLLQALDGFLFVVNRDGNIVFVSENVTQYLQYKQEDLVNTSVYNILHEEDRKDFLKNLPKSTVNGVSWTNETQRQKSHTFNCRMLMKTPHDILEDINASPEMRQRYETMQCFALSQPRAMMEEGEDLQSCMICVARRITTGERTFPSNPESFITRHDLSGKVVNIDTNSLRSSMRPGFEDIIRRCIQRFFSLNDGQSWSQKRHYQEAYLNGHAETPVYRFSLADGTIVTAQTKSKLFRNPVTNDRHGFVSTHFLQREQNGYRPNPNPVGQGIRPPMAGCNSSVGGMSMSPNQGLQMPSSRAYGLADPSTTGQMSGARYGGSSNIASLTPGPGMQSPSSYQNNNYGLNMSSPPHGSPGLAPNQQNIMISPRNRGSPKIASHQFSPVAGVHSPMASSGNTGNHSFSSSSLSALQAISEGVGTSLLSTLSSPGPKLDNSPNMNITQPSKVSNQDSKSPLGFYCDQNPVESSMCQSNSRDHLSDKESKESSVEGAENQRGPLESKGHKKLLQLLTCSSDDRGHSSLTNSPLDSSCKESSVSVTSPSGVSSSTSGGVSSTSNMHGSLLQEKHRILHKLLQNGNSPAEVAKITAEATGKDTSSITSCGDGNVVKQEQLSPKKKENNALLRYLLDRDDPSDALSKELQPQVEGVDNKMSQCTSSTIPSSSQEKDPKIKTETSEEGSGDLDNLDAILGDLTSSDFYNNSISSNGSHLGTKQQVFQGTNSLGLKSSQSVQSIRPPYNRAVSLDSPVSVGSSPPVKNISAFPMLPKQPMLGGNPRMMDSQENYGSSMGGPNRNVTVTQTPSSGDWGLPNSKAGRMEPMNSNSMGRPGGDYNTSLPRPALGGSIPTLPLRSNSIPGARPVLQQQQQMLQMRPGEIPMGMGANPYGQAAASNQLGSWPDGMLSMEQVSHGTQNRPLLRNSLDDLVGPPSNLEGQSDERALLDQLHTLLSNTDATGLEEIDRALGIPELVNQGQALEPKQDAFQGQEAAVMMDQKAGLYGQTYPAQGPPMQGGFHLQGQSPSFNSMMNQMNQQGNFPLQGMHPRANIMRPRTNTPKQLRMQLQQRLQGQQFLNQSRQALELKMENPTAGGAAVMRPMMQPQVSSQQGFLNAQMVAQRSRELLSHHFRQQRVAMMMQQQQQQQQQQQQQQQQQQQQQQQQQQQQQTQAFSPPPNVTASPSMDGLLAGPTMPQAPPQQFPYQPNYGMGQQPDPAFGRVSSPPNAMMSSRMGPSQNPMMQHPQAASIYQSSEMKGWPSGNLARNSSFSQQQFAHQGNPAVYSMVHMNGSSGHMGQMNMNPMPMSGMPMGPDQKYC
# [21] = target: Nuclear receptor coactivator 1 (Homo sapiens) (UniProt Q15788); test: SRC1 coactivator transcriptional activity inhibitors, confirmation, cell-based, luminescence, quadruplicate (AID 588820;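 active means mean inhibition above 46.68%, the untreated control wells mean plus 3 SD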;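 further: 0% = DMSO wells and 100% = gossypol 36 µM treated wells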); conditions: HEK293 GAL4-SRC1 luciferase reporter, at 3.6 µM, active compounds read high
# [22] = VP16 transactivation inhibitors, counter-screen for SRC1 inhibitor project, cell-based, luminescence, high throughput (AID 588824; in the data active means inhibition above about 25%); conditions: cell-based VP16 transactivation luciferase luminescence; at 3.6 µM; active compounds read high
# [23] = StAR promoter reporter inhibitors, counter-screen for LRH-1 inverse agonist project, cell-based, luminescence, high throughput (AID 651611; in the data active means inhibition above about 28%); conditions: StAR promoter luciferase reporter counterscreen, at 3.6 µM, active compounds read high
# [24] = target: Nuclear receptor subfamily 5 group A member 2 (Homo sapiens) (UniProt O00482); test: LRH-1 (NR5A2) inverse agonists, retest, confirmation, cell-based, luminescence (AID 651613; in the data active means inhibition above about 42%;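 further: HEK293T cells co-transfected with LRH-1 and StAR promoter luciferase reporter; 0% = vehicle wells and 100% = parental cells lacking receptor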); conditions: cell-based LRH-1 luciferase reporter, inverse agonism; at 3.6 µM; active compounds read high
# [25] = target: Steroidogenic factor 1 (Homo sapiens) (UniProt Q13285); test: SF1 (NR5A1) inverse agonists, counter-screen for LRH-1 inverse agonist project, cell-based, luminescence, high throughput (AID 651614; in the data active means inhibition above about 44%;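 further: cells cotransfected with StAR promoter reporter and SF1 expression vector; 0% = vehicle on cells with receptor and 100% = vehicle on cells lacking receptor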); conditions: cell-based SF1 luciferase reporter, at 3.6 µM, active compounds read high
# Steroidogenic factor 1 (Homo sapiens), sequence (Q13285 whole entry, looked up, the tested form may be a part): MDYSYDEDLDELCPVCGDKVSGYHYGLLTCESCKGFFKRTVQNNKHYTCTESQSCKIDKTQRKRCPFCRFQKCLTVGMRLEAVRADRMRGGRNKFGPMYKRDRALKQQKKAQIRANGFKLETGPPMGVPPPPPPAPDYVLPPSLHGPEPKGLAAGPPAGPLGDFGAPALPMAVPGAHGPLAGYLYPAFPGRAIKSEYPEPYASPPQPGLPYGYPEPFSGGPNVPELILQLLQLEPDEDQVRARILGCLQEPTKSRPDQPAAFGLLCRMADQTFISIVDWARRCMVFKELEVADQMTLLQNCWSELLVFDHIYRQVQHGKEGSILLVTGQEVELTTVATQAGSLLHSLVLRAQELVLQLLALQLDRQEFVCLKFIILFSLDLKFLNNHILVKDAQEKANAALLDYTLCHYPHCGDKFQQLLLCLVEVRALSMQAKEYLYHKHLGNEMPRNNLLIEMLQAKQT
# [26] = VP16 transactivation reporter inhibitors, counter-screen for LRH-1 inverse agonist project, cell-based, luminescence, high throughput (AID 651615; in the data active means inhibition above about 33%); conditions: Gal4-VP16 luciferase reporter cells, at 3.6 µM, active compounds read high
compound,measurement,setting,value
O=C1NC(Nc2nc3ccccc3s2)(C(F)(F)F)C(=O)N1C1CCCCC1 (stereo not given),inhibition,[1],51.1% (active)
same,inhibition,[2],21.2% (active)
same,inhibition,[3],-9.63%
CC(C)(C)C(=O)c1cnc(Nc2ccccc2)s1,activation (% of control),[4],164% (active)
same,activation (% of control),[5],121%
same,activation (% of control),[6],105%
same,activation,[7],13.6% (active)
same,activation,[8],0.48%
Cc1ccc(-c2cn3cc([N+](=O)[O-])ccc3n2)cc1,inhibition,[1],60.3% (active)
same,inhibition,[2],-3.2%
same,inhibition,[3],-77%
Cc1ccc(NC(=O)CN(C)CC(=O)Nc2cccc(F)c2)cc1[N+](=O)[O-],inhibition,[1],35.9%
same,inhibition,[2],13% (active)
same,inhibition,[3],19.3% (active)
same,inhibition,[9],74.5% (active)
same,inhibition,[10],86.7% (active)
same,inhibition,[11],1.63%
same,inhibition,[12],51.8% (active)
c1ccc2[nH]c(-c3nc4ccccc4[nH]3)nc2c1,inhibition,[13],21.3%
same,inhibition,[14],8.39%
same,inhibition,[1],5.87%
same,inhibition,[2],-30%
same,inhibition,[3],-97.2%
same,inhibition,[15],58.4% (active)
same,activation,[16],1.09%
same,activation,[17],4.57%
Cc1cc(N2C(=O)C(=O)/C(=C(/O)c3ccc(Cl)cc3)C2c2cccc(Br)c2)no1 (stereo not given),activation,[18],28.1% (active)
same,activation,[19],18.8%
same,activation,[20],14%
O=C(Nc1ccc(Cl)cn1)c1ccc2c(c1)OCCO2,inhibition,[1],26.7%
same,inhibition,[2],-3.07%
same,inhibition,[3],-103%
same,activation,[7],13.4% (active)
same,activation,[8],0.89%
Cc1ccc(S(=O)(=O)Nc2ccc3ncccc3c2)cc1,inhibition,[1],42.9%
same,inhibition,[2],3.83%
same,inhibition,[3],18% (active)
same,inhibition,[21],-9.28%
same,inhibition,[22],5.01%
same,inhibition,[9],89.4% (active)
same,inhibition,[10],74.4% (active)
same,inhibition,[23],14.9%
same,inhibition,[24],47.2% (active)
same,inhibition,[25],36.3%
same,inhibition,[26],18.1%

# — PubChem BioAssay
